Data published in PubChem BioAssay.
A number with no mark means an inactive call. Active and inactive are the calls of the source.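 Rule for the calls, unless noted: active = mean inhibition above 46.5%, the solvent-only control mean plus 3 SD; inactive = the rest.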

Columns and labels:
[1] = test system: transactivating tegument protein VP16 (Human herpesvirus 1); assay: VP16 transactivation reporter inhibitors, counter-screen for SRC2 inhibitor project, cell-based, luminescence, single concentration (AID 652007; in the data active = inhibition above about 36%); conditions: cell-based VP16 transactivation luciferase reporter, at 8.9 µM, hits give high values
[2] = biological target: Nuclear receptor coactivator 2 (Homo sapiens) (UniProt Q15596); assay: SRC2 coactivator transcriptional activity inhibitors, confirmation, cell-based, luminescence, HEK293, triplicate (AID 652008); conditions: HEK293 GAL4-SRC2 luciferase reporter, at 8.9 µM, hits give high values;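 note: 0% = DMSO-treated cells and 100% = Gossypol at 36 µM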
Chain of Nuclear receptor coactivator 2 (Homo sapiens) (Q15596 whole entry, looked up, the tested form may be a part): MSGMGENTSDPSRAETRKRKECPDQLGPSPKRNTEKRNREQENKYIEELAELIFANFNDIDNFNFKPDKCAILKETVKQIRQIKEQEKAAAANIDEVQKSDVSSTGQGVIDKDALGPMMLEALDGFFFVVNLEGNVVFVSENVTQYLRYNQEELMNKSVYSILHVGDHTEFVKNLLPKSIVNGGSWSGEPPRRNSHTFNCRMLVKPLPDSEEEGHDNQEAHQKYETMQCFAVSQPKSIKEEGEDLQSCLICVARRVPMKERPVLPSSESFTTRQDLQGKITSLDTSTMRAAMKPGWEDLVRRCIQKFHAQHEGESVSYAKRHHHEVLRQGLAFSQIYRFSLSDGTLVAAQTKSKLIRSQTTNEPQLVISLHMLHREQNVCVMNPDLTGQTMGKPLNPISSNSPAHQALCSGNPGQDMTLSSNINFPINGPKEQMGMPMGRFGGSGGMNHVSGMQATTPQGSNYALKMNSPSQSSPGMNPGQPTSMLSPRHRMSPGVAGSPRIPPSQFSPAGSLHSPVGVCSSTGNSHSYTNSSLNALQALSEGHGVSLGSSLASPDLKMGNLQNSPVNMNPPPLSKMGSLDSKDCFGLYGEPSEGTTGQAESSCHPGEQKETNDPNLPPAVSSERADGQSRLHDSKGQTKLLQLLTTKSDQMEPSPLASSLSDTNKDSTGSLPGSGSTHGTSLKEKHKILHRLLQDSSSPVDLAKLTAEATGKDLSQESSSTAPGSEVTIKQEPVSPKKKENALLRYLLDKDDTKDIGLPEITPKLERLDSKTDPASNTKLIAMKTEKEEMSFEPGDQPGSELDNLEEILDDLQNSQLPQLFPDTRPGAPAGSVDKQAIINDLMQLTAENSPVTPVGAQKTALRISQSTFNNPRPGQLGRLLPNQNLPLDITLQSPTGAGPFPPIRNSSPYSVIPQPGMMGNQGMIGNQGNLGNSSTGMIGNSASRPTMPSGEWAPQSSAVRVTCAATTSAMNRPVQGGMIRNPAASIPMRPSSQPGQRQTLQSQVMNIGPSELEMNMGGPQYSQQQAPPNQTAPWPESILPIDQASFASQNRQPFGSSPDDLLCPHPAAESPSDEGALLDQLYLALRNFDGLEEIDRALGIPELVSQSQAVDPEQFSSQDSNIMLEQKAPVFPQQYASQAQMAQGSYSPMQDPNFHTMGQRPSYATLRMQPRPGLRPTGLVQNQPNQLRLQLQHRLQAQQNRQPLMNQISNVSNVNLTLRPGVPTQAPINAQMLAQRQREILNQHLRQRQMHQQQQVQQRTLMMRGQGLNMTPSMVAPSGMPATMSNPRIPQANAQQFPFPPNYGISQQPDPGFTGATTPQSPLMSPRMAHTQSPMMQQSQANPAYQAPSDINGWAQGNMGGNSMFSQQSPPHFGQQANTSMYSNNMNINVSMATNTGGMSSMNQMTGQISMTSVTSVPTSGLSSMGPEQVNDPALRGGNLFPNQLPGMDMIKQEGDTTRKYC

## COC(=O)C1=C(C)N(Cc2ccccc2C(F)(F)F)C(=NCc2ccccc2)NC1c1ccc(Cl)cc1 (centres undefined)
[1]
  inhibition: 2.66%
[2]
  inhibition: 1.39%

## COc1cc(S(=O)(=O)N(C)Cc2ccc3c(c2)OCCO3)ccc1NC(C)=O
[1]
  inhibition: -27.6%
[2]
  inhibition: -19.6%

## Cc1ccc(C(=O)/C=C/Nc2ccccn2)cc1
[1]
  inhibition: 31.1%
[2]
  inhibition: 77% (active)

## CCOC(=O)C1CCCN(C(=O)c2ccc3c(c2)N(C)C(=O)/C(=C/c2ccccc2Cl)S3)C1 (centres undefined)
[1]
  inhibition: -1.52%
[2]
  inhibition: 23.8%

## Cn1c(=O)c(=O)n(C)c2cc(S(=O)(=O)Nc3ccc4c(c3)OCCO4)ccc21
[1]
  inhibition: -4.82%
[2]
  inhibition: 47.5% (active)

## O=C(c1cc2sccc2n1Cc1ccc(F)cc1)N1CCN(c2nc3ccccc3s2)CC1
[1]
  inhibition: 6.21%
[2]
  inhibition: 36.9%

## C=CS(=O)(=O)N(Cc1nnn(Cc2ccccc2)c1Br)[C@H](C(=O)OC)C(C)C
[1]
  inhibition: 18.8%
[2]
  inhibition: 27.4%

## Cc1ccc(NC(=O)C2CCC(C(C)(C)C)CC2)cc1S(=O)(=O)N1CCOCC1 (centres undefined)
[1]
  inhibition: 3.84%
[2]
  inhibition: 12.3%

## CC(C)(C)n1nc(Cc2cccc3ccccc23)c2c(N)ncnc21
[1]
  inhibition: 2.66%
[2]
  inhibition: 29.4%

## CCOc1ccc(CN(C)C(=O)CCl)cc1
[1]
  inhibition: 30.9%
[2]
  inhibition: 35.6%

## C=CCc1cccc2cc(C(=O)Nc3ccc(CC(=O)O)cc3)c(=O)oc12
[1]
  inhibition: 12%
[2]
  inhibition: 25.6%

## CCOC(=O)c1c(NC(=O)c2cnn3c2NC(c2cccc(OC)c2)CC3C(F)(F)F)sc2c1CCCC2 (centres undefined)
[1]
  inhibition: 16.7%
[2]
  inhibition: -21.9%

## O=C(c1ccc(Cl)cc1)C(CN1CCCC1)c1ccccc1 (centres undefined)
[1]
  inhibition: 26.1%
[2]
  inhibition: 53.9% (active)

## CC(=O)N1CCCc2cc(S(=O)(=O)N3CCCC(C(=O)NCc4ccccc4Cl)C3)ccc21 (centres undefined)
[1]
  inhibition: 24.9%
[2]
  inhibition: 21.1%

## Cc1ccc2nc(-c3ccc4c(c3)OCCO4)cn2c1
[1]
  inhibition: 58.9% (active)
[2]
  inhibition: 88.3% (active)

## Fc1ccc(CNC2CCN(Cc3ccccc3)CC2)cc1
[1]
  inhibition: 7.5%
[2]
  inhibition: -3.44%

## NC1=NC(=O)/C(=C\c2cccnc2)S1
[1]
  inhibition: -14.6%
[2]
  inhibition: 35.6%

## O=C(Nc1ccc2oc(=O)c(C(=O)O)cc2c1)Oc1ccccc1
[1]
  inhibition: -3.08%
[2]
  inhibition: 9.66%

## COc1ccc(C(=O)N/N=C\c2coc3ccc(Cl)cc3c2=O)cc1
[1]
  inhibition: 3.52%
[2]
  inhibition: 5.31%

## CCOC(=O)C1CCN(C(=O)CCc2c(C)nc3cc(-c4ccccc4)nn3c2C)CC1
[1]
  inhibition: -24.4%
[2]
  inhibition: 48.5% (active)

## Cc1nn(C)c(Cl)c1NC(=O)OCc1ccc(Cl)cc1Cl
[1]
  inhibition: 10.8%
[2]
  inhibition: 16.2%

## O=c1cc(-c2ccc(O)cc2)oc2ccc3ccccc3c12
[1]
  inhibition: 5.39%
[2]
  inhibition: 50.8% (active)

## NCCCCCc1nnc(SCc2ccccc2Cl)o1
[1]
  inhibition: 48.5% (active)
[2]
  inhibition: 53.5% (active)

## O=C(c1ccccc1F)N1CCN(S(=O)(=O)c2ccc3c(c2)OCCO3)CC1
[1]
  inhibition: 3.25%
[2]
  inhibition: 22.9%

## O=C(NCc1cccnc1)c1cc(Sc2ccc(F)cc2F)nc2ccccc12
[1]
  inhibition: 3%
[2]
  inhibition: 16.4%

## Cc1ccc(-c2c(C(=O)N/N=C/C3CCCCC3)nnn2-c2nonc2N)cc1
[1]
  inhibition: -21.5%
[2]
  inhibition: -23%

## COc1cc(Cn2c3ccc(NC(=O)CC(C)c4ccccc4)cc3c(=O)n2C)ccc1F (centres undefined)
[1]
  inhibition: -0.16%
[2]
  inhibition: 2.27%

## O=C(Nc1ccc(NC(=O)c2ccco2)cc1)c1ccc2c(c1)OCCO2
[1]
  inhibition: -30.2%
[2]
  inhibition: 12.1%

## O=C(NC(c1ccc(F)cc1)c1ccc2ccccc2n1)C1CCN(CCOc2ccc(F)cc2)CC1 (centres undefined)
[1]
  inhibition: -1.57%
[2]
  inhibition: -16.5%

## O=C(c1ccccc1)N1CCN(c2ncnc3sc4c(c23)CCC4)CC1
[1]
  inhibition: 19.7%
[2]
  inhibition: 37.1%

## C=CCNC(=S)NCc1ccccc1
[1]
  inhibition: -11.1%
[2]
  inhibition: -24.7%

## COc1cccc(N2C(=O)CC(NNC(=O)c3cccs3)C2=O)c1 (centres undefined)
[1]
  inhibition: -15.3%
[2]
  inhibition: -23.7%

## Nc1ccc(C(=O)N2CCN(S(=O)(=O)c3ccc4c(c3)OCCO4)CC2)cc1[N+](=O)[O-]
[1]
  inhibition: 2.71%
[2]
  inhibition: 40.5%

## O=C(CNC(=O)c1ccc2c(c1)OCO2)Nc1cccc(Br)c1
[1]
  inhibition: -13.8%
[2]
  inhibition: -16.3%

## CCC(C)C(NC(=O)OCc1ccccc1)C(=O)OCN1C(=O)c2ccccc2C1=O (centres undefined)
[1]
  inhibition: -13.9%
[2]
  inhibition: -8.71%

## CC(OC(=O)CN1C(=O)NC2(CCCC2)C1=O)c1ccc(F)cc1 (centres undefined)
[1]
  inhibition: -16.9%
[2]
  inhibition: -26.5%

## COc1ccc(S(=O)(=O)N2c3ccc(F)cc3CCC2C)cc1 (centres undefined)
[1]
  inhibition: -6.76%
[2]
  inhibition: 1.23%

## COc1ccc(S(=O)(=O)n2ccc(-c3ccc(OCCN(C)c4ccccn4)cc3)n2)cc1
[1]
  inhibition: 3.56%
[2]
  inhibition: 30.2%

## CCC(C)c1ccc(C(C)NC(=S)NC2CCCCC2)cc1 (centres undefined)
[1]
  inhibition: -0.76%
[2]
  inhibition: 22.8%

## COc1cccc(/C=N/NC(=O)c2cc(-c3ccccn3)nc3ccccc23)c1O
[1]
  inhibition: 9.38%
[2]
  inhibition: 19.8%

## CC1CCc2c(sc3nc(CSc4ncn[nH]4)[nH]c(=O)c23)C1 (centres undefined)
[1]
  inhibition: 33%
[2]
  inhibition: 35.2%

## Cc1ccc(C(C)C)c(OCc2ccc(C(=O)N/N=C/c3ccc(C(=O)O)cc3)cc2)c1
[1]
  inhibition: -13.2%
[2]
  inhibition: 41.4%

## O=C(NC1CC1)c1ccc(-c2nc3ccccc3s2)s1
[1]
  inhibition: -51.1%
[2]
  inhibition: 16.9%

## c1cc(-c2nnc3n2N=C(c2ccc4c(c2)OCO4)CS3)ccn1
[1]
  inhibition: -3.48%
[2]
  inhibition: 42.4%

## O=C(c1ccc(S(=O)(=O)Cc2cc(F)ccc2F)c([N+](=O)[O-])c1)N1CCOCC1
[1]
  inhibition: 5.57%
[2]
  inhibition: 13.5%

## CCC(C)(C)c1ccc(Oc2ccc(NC(=O)COC(=O)C3=COCCO3)cc2)cc1
[1]
  inhibition: 33.8%
[2]
  inhibition: 46.5%

## O=C(CCCN1C(=O)/C(=C/c2ccccc2Cl)SC1=S)Nc1cccnc1
[1]
  inhibition: -29.3%
[2]
  inhibition: -4.66%

## CCNC(=O)NC(=O)C(C)OC(=O)CCCSc1nc2ccccc2s1 (centres undefined)
[1]
  inhibition: 14.4%
[2]
  inhibition: 22.5%

## CCOc1ccc(NS(=O)(=O)c2ccc(C(=O)NC3CCN(Cc4ccccc4)CC3)cc2)cc1
[1]
  inhibition: -3.23%
[2]
  inhibition: 8.19%

## CCN1CCCc2cc(CN(CCN3CCOCC3)C(=S)Nc3ccccc3OC)ccc21
[1]
  inhibition: -14.1%
[2]
  inhibition: -10.6%

## O=C(Cc1coc2cc3c(cc12)CCC3)OCC(=O)N1CCCC1=O
[1]
  inhibition: 16.3%
[2]
  inhibition: 38.7%

## O=C(O)COc1ccccc1/C=N/NC(=O)Cc1csc(Nc2cccc(C(F)(F)F)c2)n1
[1]
  inhibition: -15.7%
[2]
  inhibition: -14.6%

## O=C1C(N2CCOCC2)=C(n2nnc3ccccc32)C(=O)c2ccccc21
[1]
  inhibition: 43.9% (active)
[2]
  inhibition: 34.6%

## CN1CCN(c2nc3ccccc3nc2C(C#N)S(=O)(=O)c2ccccc2)CC1 (centres undefined)
[1]
  inhibition: 10.5%
[2]
  inhibition: 20.1%

## CCC/C(C#Cc1ccsc1)=C1/c2ccccc2C(=O)N1c1ccccc1
[1]
  inhibition: -8.53%
[2]
  inhibition: -18.8%

## O=[N+]([O-])c1cc(C(F)(F)F)ccc1NCCCCNS(=O)(=O)c1ccc(Cl)cc1
[1]
  inhibition: 3.03%
[2]
  inhibition: 43.3%

## CN(Cc1ccc(Cl)cc1)C(=O)CCl
[1]
  inhibition: 29.1%
[2]
  inhibition: 25.3%

## Cc1sc(NC(=O)CSc2nnnn2C(C)C)c(C#N)c1C
[1]
  inhibition: 2.68%
[2]
  inhibition: -4.47%

## Cc1ccc(NC(=O)C2CCN(S(=O)(=O)c3c(C)noc3/C=C/c3ccco3)CC2)nc1
[1]
  inhibition: 11.6%
[2]
  inhibition: 22.4%

## O=S(=O)(Nc1cc(Sc2cccc3cccnc23)c(O)c2ccccc12)c1ccccc1
[1]
  inhibition: 97.2% (active)
[2]
  inhibition: 98.7% (active)

## COn1c2c(c3c4nonc4ccc31)CCCC2
[1]
  inhibition: 0.98%
[2]
  inhibition: 18.7%

## COc1cc(/C=C2\COC/C(=C\c3cc(OC)c(OC)c(OC)c3)C2=O)cc(OC)c1OC
[1]
  inhibition: 96.8% (active)
[2]
  inhibition: 97.7% (active)

## O=C(COC(=O)CCCOc1ccc(Cl)cc1Cl)NCc1ccccc1
[1]
  inhibition: 0.2%
[2]
  inhibition: 15.4%

## CC(C)(C)c1ccc(OCC(O)CSc2ncn[nH]2)cc1 (centres undefined)
[1]
  inhibition: 0.7%
[2]
  inhibition: 14.2%

## Cc1ccc2c(c1)COc1c3ccc(C(=O)O)cc3nn1-2
[1]
  inhibition: -24.7%
[2]
  inhibition: -1.87%

## COc1ccccc1NS(=O)(=O)c1ccc(C)c(C(=O)NC2CCN(Cc3ccccc3)CC2)c1
[1]
  inhibition: 17.2%
[2]
  inhibition: 36.4%

## COC(=O)[C@]12C[C@H](CC(=O)N3CCCCC3)C(=O)N(Cc3ccco3)C1=C[C@H](C(C)C)O[C@@H]2C1CC1
[1]
  inhibition: -5.52%
[2]
  inhibition: -14.3%

## Brc1cccc(-c2cnc3n2CCCCC3)c1
[1]
  inhibition: 12.6%
[2]
  inhibition: 29.2%

## O=C(O)CCCc1nc(-c2ccc(Cl)cc2)no1
[1]
  inhibition: 20.7%
[2]
  inhibition: 30%

## CCN(CC)S(=O)(=O)c1cccc(C(=O)N/N=C/c2cccc(O)c2O)c1
[1]
  inhibition: -46.8%
[2]
  inhibition: -7.21%

## Cc1nc(=O)c(-c2ccccc2)c(C)n1-c1ccccc1Cl
[1]
  inhibition: -4.06%
[2]
  inhibition: -36.8%

## Cc1ccc(CN2CCC(C(=O)Nc3ccc(Oc4cccnc4)cc3)CC2)cc1
[1]
  inhibition: 7.59%
[2]
  inhibition: -0.58%
